Common to all, as to experiment: NCI-60 one-dose screen, 48 h (100 = growth as untreated, 0 = no growth, -100 = all killed)
What all share (details): 10 µM

For assay [1], the system named is SR leukemia.
Assay [2] concerns OVCAR-8 ovarian.
In assay [3] the test system is OVCAR-5 ovarian.
The test system of assay [4] is OVCAR-4 ovarian.
The subject of assay [5] is SK-OV-3 ovarian.
Assay [6] deals with OVCAR-3 ovarian.
Assay [7] relates to HS 578T breast.
In assay [8] the test system is NCI/ADR-RES ovarian.
The test system of assay [9] is IGROV1 ovarian.
In assay [10] the test system is RPMI-8226 leukemia.

The panel holds about 83,000 compounds, 20% with a hit somewhere; the sample as a whole holds those more often.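 The test compound was applied at a single concentration to cells in 96-well plates for 48 hours, and percent growth was recorded.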 Values without a mark were called inactive. The source made the active and inactive calls. The calls were made as follows: active = growth percent below 10; inactive = the rest.

Consider `O=C1CC[C@@H](C(=O)N[C@H]2CSSC[C@@H](C(=O)NCCc3ccccc3)NC(=O)[C@H](Cc3ccccc3)NC(=O)[C@@H]3CCCN3C(=O)[C@@H]3CCCN3C2=O)N1`, for which the growth in assay [1] is 94.5%; in [2] it was 104%; in assay [3], 90.4%; in [4], 105%; in assay [5], 97.5%; in [6], 104%. Further, the growth in [7] was 101%; in assay [8], 99.8%.
On to `O=C1NN(c2ccccc2)C(c2cccnc2)=N/C1=C\c1cccnc1`, for which the growth was 73.6% in assay [1]; 106% in assay [2]; 85.8% in [3]; 94.3% in assay [4]; 104% in assay [5]; 103% in assay [9]. For the same molecule, the growth in assay [6] is 89.8%; in [7], 87.1%; in assay [8] it was 91.2%.
As for `COc1cc(C(c2c[nH]c3ccccc23)N2CCCC2)ccc1OCc1ccccc1` (stereo not drawn), the growth in [1] was 34.9%; in [2], 80.4%; in assay [3], 97.1%; in assay [4] it was 91.8%; in [5], 89.5%; in [9], 48.1%. The growth in assay [6] is 75.5%; in [7] it was 57.2%; in [8] it was 76.5%.
Regarding `COc1ccc(N2CCN(c3nc(-c4ccccc4)c(C#N)c(=O)[nH]3)CC2)cc1`, the growth in assay [1] was 89.7%; in assay [2], 102%; in assay [3] it was 105%; in assay [4], 102%; in assay [5] it was 96.6%; in assay [9] it was 101%. For the same molecule, the growth is 103% in [6], 112% in [7] and 98.9% in assay [8].
In the case of `CCCCCC(=O)N1c2ccccc2NC2=C(C(=O)CC(c3ccc(OC)c(OC)c3)C2)C1c1ccc(C(F)(F)F)cc1` (stereo not drawn), the growth in [1] was 51.8%; in assay [2], 47.1%; in assay [3], 103%; in [4] it was 41.8%; in [5] it was 83.6%; in [9], 63%. Further, the results for the growth in [6], in [7] and in assay [8] were 33.1%, 78.7% and 58.7%, respectively.
For `CCCN(CCC)CCCNC(=O)c1cc2c(-c3ccc(OC)c(OC)c3)nn(C)c2s1`, the growth is -10.5% (active) in [10]; 4.29% (active) in assay [2]; 69.5% in assay [3]; 22.1% in [4]; 24% in [5]; 35.5% in assay [9]. The values for the growth in assay [6], in assay [7] and in assay [8] were -10.1% (active), 11.5% and -8.48% (active), respectively.
With `NC(N)=NS(=O)(=O)c1ccc(Nc2ccc3nnc(-c4ccncc4)n3n2)cc1`, the growth in [1] is 96.9%; in [2], 96.7%; in assay [3] it was 100%; in assay [4], 103%; in assay [5], 104%; in assay [9], 113%. Also, the growth was 110% in [6], 99.6% in assay [7] and 105% in [8].
For `COc1ccc(C2C=C(c3ccc(Cl)c(Cl)c3)N=C3SC(C)=CN32)cc1OC` (stereo not drawn), the growth in assay [1] is 61.9%; in assay [2], 68.7%; in assay [3] it was 97.1%; in [4] it was 72.9%; in assay [5], 109%; in assay [9], 72.2%. Also, the growth is 60.9% in assay [6], 90.8% in assay [7] and 79.4% in assay [8].
As to `O=S(=O)(NCl)c1ccccc1`, the growth in assay [1] is 86%; in assay [2], 103%; in assay [3], 110%; in assay [4], 95.9%; in assay [5] it was 105%; in [9], 107%. In addition, the growth was 119% in [6], 102% in assay [7] and 103% in [8].
On to `CCN1CCN(c2ccc(Nc3ncnc4c3nnn4CCc3cc(OC)cc(OC)c3)cc2)CC1`, for which the growth was 91.1% in [10]; 87.5% in [2]; 86.7% in assay [3]; 86.7% in [4]; 101% in [5]; 111% in [9]. In addition, the growth in assay [6] is 99.2%; in assay [7] it was 88.2%; in [8], 92.3%.
`CCOc1nc(-c2ccccc2)cc2c(O)c(C(=O)NC(C)C)[nH]c(=O)c12`: the growth was 94% in assay [1]; 103% in assay [2]; 114% in assay [3]; 118% in assay [4]; 98.6% in [5]; 100% in assay [6]. Also, the growth in assay [7] is 82.5%; in assay [8], 96.8%.
As for `N#Cc1ccc(-n2cnc(NC(=O)[C@H]3CCN(C#N)C3)c2)cc1`, the growth is 16.2% in assay [10]; 15.5% in [2]; 23.8% in [3]; 28.9% in [4]; 62.5% in assay [5]; 20.8% in [9]. The growth in assay [6] is 11.4%; in assay [7] it was 19.2%; in [8], 36.6%.
Consider `O=C(O)c1cc(C(F)(F)F)cc(C(F)(F)F)c1`, for which the growth is 104% in assay [10]; 106% in assay [2]; 107% in [3]; 108% in assay [4]; 114% in assay [9]; 107% in [6]. Also, the figures for the growth in [7] and in assay [8] were 109% and 107%, respectively.
For the molecule `O=C(CCc1ccccc1)N1CCN(C(=O)CCc2ccccc2)CC1`, the growth in [10] is 92.3%; in assay [2], 96%; in assay [3] it was 110%; in [4], 101%; in [5], 115%; in assay [9], 99.7%. The growth in assay [6] was 118%; in [7], 100%; in assay [8], 108%.
On to `O=C(NC1CCN(Cc2ccccc2)CC1)c1cc(-c2ccncc2)nc2ccc(Cl)cc12`, for which the growth in assay [10] is 21.9%; in [2], 18.4%; in assay [3], 75.3%; in [4], 27.6%; in assay [5] it was 53.1%; in [9] it was 32.3%. Moreover, the growth is 15.5% in [6], 59.9% in assay [7] and 11.2% in assay [8].
`Cc1nc(Nc2nc3ccccc3o2)nc(-c2cccc([N+](=O)[O-])c2)c1C(=O)Nc1ccc(F)c(Cl)c1`: the growth in assay [10] was -41.4% (active); in assay [2] it was 6.5% (active); in assay [3], 33%; in assay [4], 16%; in assay [5], 10%; in [9], 40.3%. Also, the growth in [6] was 6.94% (active); in assay [7], 4.55% (active); in assay [8] it was 3.88% (active).
As for `O=NN(CC(=O)N/N=C/C=C\c1ccccc1)CC(=O)N/N=C/C=C/c1ccccc1`, the growth in assay [10] is 95.2%; in assay [2], 51%; in assay [3], 94.6%; in [4], 97.2%; in assay [5], 102%; in assay [9] it was 84%. Moreover, the growth in assay [6] is 103%; in assay [7], 80.5%; in [8] it was 103%.
On to `COc1ccc(C2C=C(c3ccc(Cl)cc3)N=C3SC=CN32)c(Br)c1` (stereo not drawn), for which the growth was 67.3% in [2]; 98.2% in assay [3]; 80.9% in [4]; 117% in assay [5]; 98.1% in [9]; 60.5% in assay [6]. Further, the growth in assay [7] was 94.8%; in [8], 89.9%.
As for `O=C(OCc1ncc(-c2ccc(C(F)(F)F)cc2)c(NC2CCCCCC2)n1)c1c(F)c(F)c(F)c(F)c1F`, the growth in [2] was 44.1%; in assay [3], 88.3%; in [4] it was 49.4%; in [9], 63.7%; in assay [6], 29.8%; in [7], 65.3%. Further, the growth in assay [8] is 96.3%.
Turning to `FC(F)(F)c1ccc(-c2cnc(Cl)nc2NC2CCCCCC2)cc1`, the growth was -4.84% (active) in assay [10]; 15.2% in assay [2]; 28.7% in [3]; 10.6% in assay [4]; 56.1% in assay [5]; 27.7% in assay [9]. Besides, the growth in assay [6] is 3.4% (active); in assay [7], 41.1%; in assay [8] it was 74.2%.
As for `COc1ccc(C2=Cc3ccc(OC(C)=O)cc3OC2)cc1`, the growth is 83.4% in assay [10]; 95.8% in assay [2]; 101% in assay [3]; 88.1% in assay [4]; 119% in assay [5]; 102% in assay [9]. Also, the values for the growth in assay [6], in [7] and in assay [8] were 93.1%, 103% and 85.2%, respectively.
For the molecule `CC1(C)CC(OCCCC[P+](c2ccccc2)(c2ccccc2)c2ccccc2)CC(C)(C)N1O`, the growth in assay [10] was -73.5% (active); in assay [2] it was 6.29% (active); in [3], 18.2%; in assay [4] it was 21.5%; in assay [5] it was -13.4% (active); in [9], -21% (active). Also, the growth is -46.1% (active) in assay [6], -10.5% (active) in [7] and 55.2% in assay [8].
In the case of `Cn1c([N+](=O)[O-])cnc1C=C1C(=O)c2ccccc2C1=O`, the growth is 40.6% in [10]; 7.11% (active) in assay [2]; 61.3% in assay [3]; 56.8% in [4]; 54% in assay [5]; 38.1% in assay [6]. Further, the figures for the growth in [7] and in assay [8] were 26.4% and 44.5%, respectively.
On to `COc1ccc(/C(=C/c2cc(OC)c(OC)cc2[N+](=O)[O-])C(=O)O)cc1`, for which the growth in [10] is 97.3%; in assay [2] it was 109%; in assay [3] it was 111%; in [4] it was 113%; in assay [9], 107%; in assay [6] it was 125%. Besides, the growth was 114% in [7] and 110% in assay [8].

The values above are taken from PubChem BioAssay (NCI).
